Results filed as inconclusive are left out. Entries that show only a call come without a potency. Active and inactive are the calls of the source. Calls follow the shape of the dose curve; as a rule, active = well fitted curve in the direction sought with a large enough effect; inconclusive = small, poorly fitted or top-dose-only effect, or another doubt; inactive = no such curve, though single readings can be large; an effect the other way counts as inactive or inconclusive.
Potency is read from the fitted curve at half-maximal effect.

Sequence of Glutathione peroxidase 1 (Homo sapiens) (P07203 whole entry, looked up): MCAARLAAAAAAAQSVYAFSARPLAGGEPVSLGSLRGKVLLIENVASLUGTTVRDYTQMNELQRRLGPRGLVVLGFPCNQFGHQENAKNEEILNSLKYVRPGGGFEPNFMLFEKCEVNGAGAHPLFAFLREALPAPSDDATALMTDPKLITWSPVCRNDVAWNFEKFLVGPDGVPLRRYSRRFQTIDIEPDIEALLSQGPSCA

Tested on in one experiment: not listed separately
Briefly: Primary qHTS for inhibitors of nuclear receptor binding SET domain protein 2 (NSD2) in an RCH-ACV wild type WT cells (2C) (AID 1645877). Also: nearly all actives have a fitted effect of over 70% in size. As to conditions: RCH-ACV (leukaemia line) NSD2 WT (2C) viability, CellTiter-Glo, 72 h; series mostly up to 44.9 µM.
Consider `N#Cc1c2nc3ccccc3nc2n2ccc(NC(=O)c3cccs3)cc12`, for which the Potency was 1.16 µM (active).
Take `COc1cc2ncnc(Sc3nnc(C)s3)c2cc1OC`: the Potency is 3.26 µM (active).
On the same count and under the same terms, the value for `Oc1cccc(Nc2ccnc3cc(-c4cccc(CN5CCOCC5)c4)sc23)c1` was 1.46 µM (active).
Same read-out and setting: the value for `CCOc1cccc2c1OC(c1ccc(F)cc1)C([N+](=O)[O-])=C2` (centres undefined) was 5.8 µM (active); that for `CCCCCC1CC1CC1CC1CCCCCCCC(=O)O` (centres undefined) was “inactive”; that for `Oc1cccc(-c2nc(N3CCOCC3)c3sccc3n2)c1` was 1.16 µM (active).
Consider `O=C1NCCSc2c1sc1ccc(O)cc21`, for which the Potency is 3.66 µM (active).
On to `COC(=O)C#Cc1ccc([N+](=O)[O-])cc1`, for which the Potency was 4.11 µM (active).
Still for that read-out and setting: the value for `Nc1nc(N)c2nc(-c3cccc(O)c3)cnc2n1` was 1.46 µM (active); that for `CSc1nc(N)cc(Oc2ccc(-c3nc(Nc4cccc(C(F)(F)F)c4)n[nH]3)cc2)n1` was 1.3 µM (active); that for `CN[C@H]1CCN(C(=O)c2ccc(Nc3ncc(F)c(-c4cnc(C)n4C(C)C)n3)cc2)C1` was 0.116 µM (active).
With `CN(C)CCCNc1c2ccccc2nc2c1[nH]c1ccccc12`, the Potency is 2.06 µM (active).
On the same count and under the same terms, the value for `C=C(C)[C@@H]1CCC2=CC(=O)C[C@@H](C)[C@]2(C)C1` was “inactive”.
Regarding `C/C(=C1/C(=O)Nc2ccc(NC(N)=O)cc21)c1ccc[nH]1`, the Potency was 1.84 µM (active).
The same measure, in the same setting: the value for `CC(Sc1nc2c(cnn2-c2cccc(Cl)c2)c(=O)[nH]1)C(N)=O` (centres undefined) was “inactive”; that for `CC1=CC(=O)C(C(C)C)=C/C1=N/OC(=O)c1ccccc1C` was 11.6 µM (active); that for `CN1CCN(c2nc(C3=C(c4c[nH]c5ccccc45)C(=O)NC3=O)c3ccccc3n2)CC1` was 14.8 µM (active).
The same measure, in the same setting: the value for `O=S(=O)(/N=C/c1c(O)ccc2ccccc12)c1cccs1` was “inactive”; that for `Cc1cc(C)c(/C=C2\C(=O)Nc3ccc(Cl)cc32)[nH]1` was “inactive”; that for `CCOC(=O)c1c2c3c(cccc3[nH]c1=O)C(=O)c1ccccc1-2` was “inactive”.
Same read-out and setting: the value for `O=C1Cc2c([nH]c3ccc([N+](=O)[O-])cc23)-c2ccccc2N1` was 0.632 µM (active); that for `O=C(NCCO)c1cc(C(=O)NCCO)cc(C(=O)NCCO)c1` was “inactive”.
In the case of `CCCCCCCCCCCCCC#CC(=O)[C@@H]1COC(C)(C)N1C(=O)OC(C)(C)C`, the Potency is 16.4 µM (active).
Still for that read-out and setting: the value for `BrC1C(Br)C(Br)C(Br)C(Br)C1Br` (centres undefined) was “inactive”.
The same measure, in the same setting: the value for `Cc1cc(Nc2nn(-c3ccccc3)c(=O)c3ccccc23)n[nH]1` was 1.03 µM (active).
The same measure, in the same setting: the value for `Cc1c(-c2ccnc(Nc3cc(Br)cc(C(F)(F)F)c3)n2)sc(=O)n1C` was 4.11 µM (active); that for `CCN(CC)CCNC(=O)c1c(C)[nH]c(/C=C2\C(=O)Nc3ccc(Cl)cc32)c1C` was 2.91 µM (active); that for `O=C(Nc1cccc(Nc2nccc(Nc3cccc(C(F)(F)F)c3)n2)c1)C1CC1` was 2.59 µM (active).
Turning to `Cc1c[nH]c(/C=C2\C(=O)Nc3ccccc32)c1CCC(=O)O`, the Potency is 18.6 µM (active).
The same measure, in the same setting: the value for `COC1(c2sc3c(N4CCOCC4)nc(-c4cnc(N)nc4)nc3c2C)COC1` was 0.186 µM (active).

A further experiment has as its target Glutathione peroxidase 1 (Homo sapiens) (UniProt P07203). Description: Primary qHTS Assay for Inhibitors of Recombinant Selenoprotein Glutathione Peroxidase 1 (GPX1) (AID 1845191). Also: nearly all actives have a fitted effect of over 65% in size. As to conditions: recombinant GPX1, GR-coupled NADPH fluorescence, 15 min; series mostly up to 48.8 µM. The essentials:
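Recombinant GPX1 (10 nM final) was preincubated with compound for 30 min at room temperature, then reacted with 1 mM GSH, 0.5 mM CHP, 0.5 mM NADPH and 100 nM glutathione reductase; NADPH fluorescence (340/450 nm) was read at 0 and 15 min.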
`COC(=O)c1ccc(=O)c2nc3/c(=C/O)c(O)cc(=O)c3[nH]c12`: the Potency result is “inactive”.
Same read-out and setting: the value for `N#Cc1c2nc3ccccc3nc2n2ccc(NC(=O)c3cccs3)cc12` was “inactive”.
Same read-out and setting: the value for `COc1cc2ncnc(Sc3nnc(C)s3)c2cc1OC` was “inactive”.
Same read-out and setting: the value for `Oc1cccc(Nc2ccnc3cc(-c4cccc(CN5CCOCC5)c4)sc23)c1` was “inactive”.
Take `CCOc1cccc2c1OC(c1ccc(F)cc1)C([N+](=O)[O-])=C2` (centres undefined): the Potency entry is “inactive”.
Same read-out and setting: the value for `CCCCCC1CC1CC1CC1CCCCCCCC(=O)O` (centres undefined) was “inactive”; that for `Oc1cccc(-c2nc(N3CCOCC3)c3sccc3n2)c1` was “inactive”.
With `O=C1NCCSc2c1sc1ccc(O)cc21`, the Potency entry is “inactive”.
`COC(=O)C#Cc1ccc([N+](=O)[O-])cc1`: the Potency entry was “inactive”.
Still for that read-out and setting: the value for `Nc1nc(N)c2nc(-c3cccc(O)c3)cnc2n1` was “inactive”.
In the case of `O=C1O[C@H](C(O)CO)C(=O)C1=O` (some centres undefined), the Potency result is “inactive”.
As for `Cc1cc(Nc2cc(C)c(C#N)c(NC(C)CCCC(C)(C)O)n2)n[nH]1` (centres undefined), the Potency entry was “inactive”.
On the same count and under the same terms, the value for `CSc1nc(N)cc(Oc2ccc(-c3nc(Nc4cccc(C(F)(F)F)c4)n[nH]3)cc2)n1` was “inactive”.
On the same count and under the same terms, the value for `CN[C@H]1CCN(C(=O)c2ccc(Nc3ncc(F)c(-c4cnc(C)n4C(C)C)n3)cc2)C1` was “inactive”; that for `CCN(CC)CCNc1ccc2ncn3c4ccc(O)cc4c(=O)c1c23` was “inactive”; that for `CN(C)CCCNc1c2ccccc2nc2c1[nH]c1ccccc12` was 22.7 µM (active).
The same measure, in the same setting: the value for `C=C(C)[C@@H]1CCC2=CC(=O)C[C@@H](C)[C@]2(C)C1` was “inactive”; that for `C/C(=C1/C(=O)Nc2ccc(NC(N)=O)cc21)c1ccc[nH]1` was “inactive”; that for `CC(Sc1nc2c(cnn2-c2cccc(Cl)c2)c(=O)[nH]1)C(N)=O` (centres undefined) was “inactive”.
Turning to `CC1=CC(=O)C(C(C)C)=C/C1=N/OC(=O)c1ccccc1C`, the Potency result was “inactive”.
Still for that read-out and setting: the value for `COc1ccc(-c2oc3ncnc(N)c3c2-c2ccc(NC(=O)Nc3cc(C(F)(F)F)ccc3F)cc2)cc1` was “inactive”; that for `CN1CCN(c2nc(C3=C(c4c[nH]c5ccccc45)C(=O)NC3=O)c3ccccc3n2)CC1` was “inactive”; that for `O=S(=O)(/N=C/c1c(O)ccc2ccccc12)c1cccs1` was “inactive”.
Same read-out and setting: the value for `Cc1cc(C)c(/C=C2\C(=O)Nc3ccc(Cl)cc32)[nH]1` was “inactive”.
The same measure, in the same setting: the value for `CCOC(=O)c1c2c3c(cccc3[nH]c1=O)C(=O)c1ccccc1-2` was “inactive”.
As for `O=C1Cc2c([nH]c3ccc([N+](=O)[O-])cc23)-c2ccccc2N1`, the Potency entry was “inactive”.
Regarding `O=C(NCCO)c1cc(C(=O)NCCO)cc(C(=O)NCCO)c1`, the Potency entry was “inactive”.
The same measure, in the same setting: the value for `CCCCCCCCCCCCCC#CC(=O)[C@@H]1COC(C)(C)N1C(=O)OC(C)(C)C` was “inactive”; that for `BrC1C(Br)C(Br)C(Br)C(Br)C1Br` (centres undefined) was “inactive”; that for `Cc1cc(Nc2nn(-c3ccccc3)c(=O)c3ccccc23)n[nH]1` was “inactive”.
Same read-out and setting: the value for `Cc1c(-c2ccnc(Nc3cc(Br)cc(C(F)(F)F)c3)n2)sc(=O)n1C` was “inactive”.
The same measure, in the same setting: the value for `CCN(CC)CCNC(=O)c1c(C)[nH]c(/C=C2\C(=O)Nc3ccc(Cl)cc32)c1C` was “inactive”; that for `CC(CCc1ccccn1)(CCc1ccccn1)C(=O)c1ccccc1` was “inactive”; that for `c1nc(NCC2CCOC2)c2cc(-c3ccc4c(c3)OCO4)ccc2n1` (centres undefined) was “inactive”.
On to `O=C(Nc1cccc(Nc2nccc(Nc3cccc(C(F)(F)F)c3)n2)c1)C1CC1`, for which the Potency result was “inactive”.
For `Cc1c[nH]c(/C=C2\C(=O)Nc3ccccc32)c1CCC(=O)O`, the Potency entry was “inactive”.
The same measure, in the same setting: the value for `CSC(Cc1ccc(Cl)cc1)C(=O)Nc1ccc(Cl)cc1C(=O)O` (centres undefined) was “inactive”; that for `COC1(c2sc3c(N4CCOCC4)nc(-c4cnc(N)nc4)nc3c2C)COC1` was “inactive”.
Turning to `Cc1cc(-c2ccc(/C=C3\SC(=Nc4ccc(Cl)c(C(=O)O)c4)NC3=O)o2)c([N+](=O)[O-])cc1C`, the Potency is 20.2 µM (active).

These data come from PubChem BioAssay (NCATS).
